Results filed as inconclusive are left out. Active and inactive are the calls of the source. The call rests on the fitted dose curve; in most records, active means well fitted curve in the direction sought with a large enough effect; inconclusive means small, poorly fitted or top-dose-only effect, or another doubt; inactive means no such curve, though single readings can be large; an effect the other way counts as inactive or inconclusive.
Key:
[1] = OV-KATE Cancer Cell Toxicity qHTS against the NCATS CANVASS Library (AID 1347345); further: potency means the concentration at half of the fitted maximal effect; on activity change, negative = cytotoxicity: on the % scale 0 is the no-effect control and ±100 the full control effect
Summary of the method: (§1)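 Toxicity is measured over 72 h of compound exposure at 37 degrees C under 5% CO2. Each well holds 1000 cells, pre-incubated for 4 hours before dosing across an 11-point range. CellTiter-Glo luminescence gives viability.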

[2] = HPAF-II Cancer Cell Toxicity qHTS against the NCATS CANVASS Library (AID 1347346); further: nearly all actives have a fitted effect of over 55% in size; further: potency means the concentration at half of the fitted maximal effect
Summary of the method: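 HPAF-II cells at 1000 cells/well were treated with an 11-point concentration series for 72 hours at 37 degrees C. Viability read by CellTiter-Glo luminescence.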

[3] = OV-SAHO Cancer Cell Toxicity qHTS against the NCATS CANVASS Library (AID 1347348); further: nearly all actives have a fitted effect of over 55% in size; further: potency means the concentration at half of the fitted maximal effect; on activity change, negative = cytotoxicity: series mostly up to about 38 µM; on the % scale 0 is the no-effect control and ±100 the full control effect
Summary of the method: as §1

[4] = COV-362 Cancer Cell Toxicity qHTS against the NCATS CANVASS Library (AID 1347352); further: potency means the concentration at half of the fitted maximal effect; on activity change, negative = cytotoxicity: series mostly up to about 38 µM; on the % scale 0 is the no-effect control and ±100 the full control effect
Summary of the method: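 Cells at 1000/well were given compound 4 h after plating in an 11-point series. Viability was read by CellTiter-Glo luminescence after 72 h at 37 degrees C.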

[5] = HPAF-II 24hr Apoptosis Induction qHTS against the NCATS CANVASS Library (AID 1347356); further: 0% is about no effect
Summary of the method: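 HPAF-II cells (500/well) exposed to compounds in 11-point series for 24 h at 37 degrees C; caspase-3/7 activity read by Caspase-Glo luminescence after 15 min at room temperature. Doxorubicin titration as control.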

[6] = HPAF-II 12hr Apoptosis Induction qHTS against the NCATS CANVASS Library (AID 1347358); further: 0% is about no effect
Summary of the method: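 HPAF-II cells, 500/well in DMEM + 10% FBS, exposed 12 hours at 37 degrees C to compound (11-point). Caspase-Glo 3/7 added for 15 min at room temperature; luminescence reflects caspase-3/7 activity.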

[7] = HEK293 24hr Apoptosis Induction qHTS against the NCATS CANVASS Library (AID 1347359); further: 0% is about no effect
Summary of the method: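 Caspase-3/7 activation measured as luminescence from the DEVD-based Caspase-Glo reagent, 15 min at room temperature, following 24-hour compound treatment of HEK293 cells.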

[8] = HPAF-II 18hr Apoptosis Induction qHTS against the NCATS CANVASS Library (AID 1347360); further: 0% is about no effect
Summary of the method: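 Caspase-3/7 activation was measured with luminescent Caspase-Glo 3/7 reagent (15 min, RT) in HPAF-II cancer cells (500 cells/well). Before detection, cells had been treated for 18 h at 37 C with compounds (11 points).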

[9] = biological target: Luciferin 4-monooxygenase (Photinus pyralis) (UniProt P08659); assay: Firefly luciferase counterscreen qHTS: Assay Interference Panel against the NCATS CANVASS Library (AID 1347363); further: series mostly up to about 57 µM; 0% is about no effect
Summary of the method: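 Luminescence inhibition readout: compounds (11-point qHTS) sat 15 min at room temperature with substrate mix (0.013 mM luciferin and ATP), then firefly luciferase was added and signal read 5 min later.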

[10] = qHTS for ATAD5 Antagonist screened against the NCATS CANVASS Library (AID 1347370); further: nearly all actives have a fitted effect of over 65% in size; further: potency means the concentration at half of the fitted maximal effect
Summary of the method: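 HEK293T cells with stably integrated ATAD5-luciferase reporter, 2000/well, 5 h attachment; compounds plus 10 µM 5-fluorouridine, 16 h at 37 °C. Luciferase luminescence read, with CellTiter-Fluor viability read first.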

[11] = J3T Cancer Cell Toxicity qHTS against the NCATS CANVASS Library (AID 1347371); further: potency means the concentration at half of the fitted maximal effect
Summary of the method: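 J3T dog glioma cells, 500 per well, treated 72 h at 37C with compounds (11-point qHTS); viability from ATP content by CellTiterGlo luminescence; bortezomib titration as control.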

[12] = biological target: Nuclear receptor subfamily 1 group I member 3 (Homo sapiens) (UniProt Q14994); assay: qHTS for Constitutive Androstane Receptor (CAR) Agonist screened against the NCATS CANVASS Library (AID 1347373);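 further: every well also contained 1.5 µM PK11195 alongside the test compound; 0% is about no effect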
Summary of the method: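 HepG2 cells stably carrying hCAR and a CYP2B6-2.2kb luciferase reporter, treated 24hr at 37C with compounds plus 1.5uM PK11195; activation by ONE-Glo luminescence, viability by CellTiter-Fluor.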

[13] = 10-beta competent E. coli microbial cell viability qHTS against the NCATS CANVASS Library (AID 1347376); further: series mostly up to about 46 µM; 0% is about no effect
Summary of the method: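 10-beta competent E. coli (0.2 OD) were exposed overnight at 37C to compounds in an 11-point series. Viability was read as ATP-dependent BacTiter-Glo luminescence after 20 min at room temperature.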

[14] = qHTS for Inflammasome Signaling Inhibitors: IL-1-beta AlphaLISA screen against the NCATS CANVASS Library (AID 1347379);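 further: human THP-1 cells primed with LPS then triggered with ATP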;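 on activity change, negative = inhibition: secreted IL-1B measured as AlphaLISA emission at 615 nm; on the % scale 0 is the no-effect control and ±100 the full control effect; lower signal means less IL-1B release which is the wanted effect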
Summary of the method: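 THP-1 cells pretreated 1 hr with compound (up to 57.5 uM final), then stimulated with LPS (250 ng/mL final) and ATP (1.25 mM final). Secreted IL-1B measured by AlphaLISA after 16 hr; glyburide as positive control.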

[15] = Inflammasome Signaling qHTS Counterscreen: IL-1-beta AlphaLISA counterscreen against the NCATS CANVASS Library (AID 1347381);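 further: cell-free check with purified IL-1β in medium and no THP-1 cells; series mostly up to about 57 µM; 0% is about no effect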
Summary of the method: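 Cell-free interference check: compounds added to medium spiked with 4 pg purified IL-1β. Anti-IL-1β acceptor beads (6 ug/mL) with 0.6 nM biotinylated antibody added for 1 h at RT, then streptavidin donor beads (24 ug/mL) for 30 min in the dark. AlphaLISA read at 680/615 nm.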

[16] = Viability qHTS for inhibitors of the SERCaMP assay screened against the NCATS CANVASS Library (AID 1347400); further: nearly all actives have a fitted effect of over 70% in size; further: potency means the concentration at half of the fitted maximal effect
Summary of the method: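 SH-SY5Y-GLuc SERCaMP MJH297-derived cells, 1000/well, plated 4 h, then exposed to compounds in an 11-point qHTS series for 48 h at 37C. Viability read as CellTiter-Glo luminescence.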

[17] = HEK293 18hr Apoptosis Induction qHTS against the NCATS CANVASS Library (AID 1347357); further: 0% is about no effect
Summary of the method: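 Caspase-Glo 3/7 luminescence (15 min, room temperature) measured apoptosis after an 18-hour, 37 degrees C exposure of HEK293 cells (500 cells/well) to compounds in 11 points.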

[18] = KB-3-1 Cancer Cell Toxicity qHTS against the NCATS CANVASS Library (AID 1347366); further: nearly all actives have a fitted effect of over 75% in size; further: potency means the concentration at half of the fitted maximal effect
Summary of the method: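 CellTiter-Glo luminescence measured viability after 72 h at 37C. KB-3-1 cells were seeded at 500 per well in DMEM/10% FBS.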

[19] = MCF7 Cancer Cell Toxicity qHTS against the NCATS CANVASS Library (AID 1347369); further: potency means the concentration at half of the fitted maximal effect; on activity change, negative = cytotoxicity: series mostly up to about 46 µM; on the % scale 0 is the no-effect control and ±100 the full control effect
Summary of the method: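 Cytotoxicity was measured as CellTiterGlo luminescence (ATP) after 72 h at 37 °C. The cells were MCF7 at 500 per well, with an 11-point compound concentration series.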

[20] = Cytotoxicity qHTS for assessment of Hepg2 cells membrane integrity screened against the NCATS CANVASS Library (AID 1347387)
Summary of the method: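 HepG2 cells (2000/well) attached overnight, then exposed 5 hr at 37C to compounds in an 11-point series (0.59 nM - 46 uM final). LDH release from damaged membranes read fluorometrically (CytoTox-ONE; 560/590 nm) after 10 min at room temperature.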

Luciferin 4-monooxygenase (Photinus pyralis), sequence (P08659 whole entry, looked up): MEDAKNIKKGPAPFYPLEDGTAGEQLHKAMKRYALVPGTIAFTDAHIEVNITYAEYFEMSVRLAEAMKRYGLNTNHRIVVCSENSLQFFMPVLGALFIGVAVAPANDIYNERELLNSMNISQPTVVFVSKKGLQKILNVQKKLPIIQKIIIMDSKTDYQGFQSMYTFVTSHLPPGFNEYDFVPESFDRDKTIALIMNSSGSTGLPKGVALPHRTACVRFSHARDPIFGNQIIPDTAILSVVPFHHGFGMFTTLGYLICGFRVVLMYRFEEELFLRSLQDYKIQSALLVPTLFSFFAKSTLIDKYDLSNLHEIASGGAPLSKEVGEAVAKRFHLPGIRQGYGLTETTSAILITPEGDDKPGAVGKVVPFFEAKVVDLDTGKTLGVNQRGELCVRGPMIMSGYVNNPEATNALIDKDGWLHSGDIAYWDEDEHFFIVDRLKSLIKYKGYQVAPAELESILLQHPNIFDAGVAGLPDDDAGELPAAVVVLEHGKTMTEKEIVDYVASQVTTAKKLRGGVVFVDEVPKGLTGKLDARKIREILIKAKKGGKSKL
Nuclear receptor subfamily 1 group I member 3 (Homo sapiens), sequence (Q14994 whole entry, looked up): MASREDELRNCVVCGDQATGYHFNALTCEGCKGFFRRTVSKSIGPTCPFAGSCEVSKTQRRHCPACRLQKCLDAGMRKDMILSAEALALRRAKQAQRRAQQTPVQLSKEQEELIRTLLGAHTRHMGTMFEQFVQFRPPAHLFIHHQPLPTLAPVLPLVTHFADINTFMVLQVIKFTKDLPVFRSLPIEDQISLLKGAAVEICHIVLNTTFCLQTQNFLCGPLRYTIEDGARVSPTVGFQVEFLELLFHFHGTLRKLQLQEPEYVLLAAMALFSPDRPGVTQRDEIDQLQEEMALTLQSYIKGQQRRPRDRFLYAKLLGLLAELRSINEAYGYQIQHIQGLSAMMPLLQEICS

C=C1C(=O)O[C@H]2[C@H]1CC/C(CO)=C\CC[C@@]1(C)O[C@@H]21
inactive: outcome [5] | Potency [6] | Potency [7] | Potency [8] | Potency [9] | outcome [12] | outcome [13] | outcome [15]
active: Potency [1] 18.8 µM | Potency [2] 16.8 µM | Potency [3] 23.6 µM | Potency [4] 13.3 µM | Potency [10] 20.9 µM | Potency [11] 18.7 µM | Potency [14] 6.11 µM | Potency [16] 34 µM

CCCCCCCCCCCCCCCC(=O)OC/C=C(\C)CCCC(C)CC(C)C(C)C (configuration not stated)
inactive: Potency [1] | Potency [3] | Potency [4] | outcome [5] | Potency [17] | Potency [6] | Potency [7] | Potency [8] | Potency [9] | Potency [18] | Potency [19] | Potency [10] | Potency [11] | outcome [12] | outcome [13] | Potency [14] | outcome [15] | outcome [20] | Potency [16]
active: Potency [2] 0.298 µM

Oc1ccc(/C=C2/c3cc(O)cc(O)c3C(c3ccc(O)cc3)[C@H]2c2cc(O)cc(O)c2)cc1 (some centres not stated)
active: Potency [3] 14.9 µM
inactive: Potency [1] | Potency [2] | Potency [4] | outcome [5] | Potency [17] | Potency [6] | Potency [7] | Potency [8] | Potency [9] | Potency [19] | Potency [10] | Potency [11] | outcome [12] | outcome [13] | Potency [14] | outcome [15] | outcome [20] | Potency [16]

C/C(=C\[C@H](C)C(=O)CCCC1CC(=O)NC(=O)C1)C(O)[C@@H](C)[C@H](O)C/C=C/CC/C=C/C(=O)O (some centres not stated)
inactive: Potency [1] | Potency [2] | Potency [3] | Potency [4] | outcome [5] | Potency [17] | Potency [6] | Potency [7] | Potency [8] | Potency [9] | Potency [18] | Potency [19] | Potency [10] | Potency [11] | outcome [12] | outcome [13] | Potency [14] | outcome [15] | outcome [20] | Potency [16]

O=C(O)CC1OC(=O)c2c(O)cccc21 (configuration not stated)
inactive: Potency [1] | Potency [2] | Potency [3] | Potency [4] | outcome [5] | Potency [17] | Potency [6] | Potency [7] | Potency [8] | Potency [9] | Potency [18] | Potency [19] | Potency [10] | Potency [11] | outcome [12] | outcome [13] | Potency [14] | outcome [15] | outcome [20] | Potency [16]

COc1ccc2oc3c(OC)c(OC)c(OC)c(OC)c3c(=O)c2c1
inactive: activity change, negative = cytotoxicity [1] -4.56% [at 7.64 µM] | activity change, negative = cytotoxicity [2] -3.19% [at 7.64 µM] | activity change, negative = cytotoxicity [3] -19.6% [at 7.64 µM] | activity change, negative = cytotoxicity [4] -3.36% [at 7.64 µM] | caspase activation [5] 1.51% [at 9.19 µM] | caspase activation [17] 2.9% [at 9.19 µM] | caspase activation [6] 5.91% [at 9.19 µM] | activation [7] -1% [at 9.19 µM] | caspase activation [8] 4.09% [at 9.19 µM] | activity change, negative = inhibition [9] -22.3% [at 11.5 µM] | activity change, negative = cytotoxicity [18] -8.69% [at 9.19 µM] | activity change, negative = cytotoxicity [19] 0.434% [at 9.17 µM] | activity change, negative = inhibition [10] -20.5% [at 9.19 µM] | activity change, negative = cytotoxicity [11] -8.53% [at 9.19 µM] | activation [12] 7.45% [at 9.19 µM] | activity change, negative = cytotoxic [13] -7.99% [at 9.19 µM] | outcome [14] inactive [at 11.5 µM] | activity change, negative = inhibition [15] 10.5% [at 11.5 µM] | cytotoxicity (LDH release) [20] -0.617 [at 9.19 µM] | activity change, negative = cytotoxicity [16] -11.8% [at 18.4 µM]

C=C1C[C@@]23C=CC(=O)[C@@](C)(CCC(=O)Nc4c(O)ccc(C(=O)O)c4O)C2C[C@@H]1C(O)C3 (some centres not stated)
inactive: Potency [1] | Potency [2] | Potency [3] | Potency [4] | outcome [5] | Potency [17] | Potency [6] | Potency [7] | Potency [8] | Potency [9] | Potency [18] | Potency [19] | Potency [10] | Potency [11] | outcome [12] | outcome [13] | Potency [14] | outcome [15] | outcome [20] | Potency [16]

C=C1C[C@@]23C=CC(=O)[C@@](C)(CCCC(C)C(=O)O)[C@@H]2C[C@@H]1CC3 (some centres not stated)
inactive: Potency [1] | Potency [2] | Potency [3] | Potency [4] | outcome [5] | Potency [17] | Potency [6] | Potency [7] | Potency [8] | Potency [9] | Potency [18] | Potency [19] | Potency [10] | Potency [11] | outcome [12] | outcome [13] | Potency [14] | outcome [15] | outcome [20] | Potency [16]

CCC[C@@H](C)/C=C(\C)[C@H](O)[C@H](C)/C=C/CC[C@@H](O)[C@H](C)[C@H](O)[C@H](C)[C@H](O)[C@H](C)[C@H]1O[C@H]([C@H](C)C(=O)O)CC[C@@H]1C
active: Potency [1] 3.75 µM | Potency [2] 4.73 µM | Potency [3] 3.34 µM | Potency [4] 5.94 µM | Potency [18] 11.8 µM | Potency [19] 16.5 µM | Potency [16] 27 µM
inactive: outcome [5] | Potency [17] | Potency [6] | Potency [7] | Potency [8] | Potency [9] | Potency [11] | outcome [12] | outcome [13] | outcome [15]

CNc1ccc(Cl)cc1C(=O)OC[C@]1(C)[C@H]2CC[C@]3(C)[C@@H](C[C@@H](OC)[C@H](C)[C@H]3C3=C(O)C(=O)OC3O)[C@]2(C)CC[C@H]1O (some centres not stated)
inactive: Potency [1] | Potency [2] | Potency [3] | Potency [4] | outcome [5] | Potency [17] | Potency [6] | Potency [7] | Potency [8] | Potency [9] | Potency [18] | Potency [19] | Potency [10] | Potency [11] | outcome [12] | outcome [13] | Potency [14] | outcome [15] | outcome [20] | Potency [16]

C=C[C@]1(C)CC[C@@H]([C@H](C)C(=O)/C=C/C(C)C)O1
inactive: Potency [1] | Potency [2] | Potency [3] | Potency [4] | outcome [5] | Potency [17] | Potency [6] | Potency [7] | Potency [8] | Potency [9] | Potency [18] | Potency [19] | Potency [10] | Potency [11] | outcome [12] | outcome [13] | Potency [14] | outcome [15] | outcome [20] | Potency [16]
